Experiment: inhibition of PEG-3 promoter-driven reporter – cell-based, HeLa, luciferase, CREF/GAPDH counter-screen panel, dose response (AID 624167)
Details: CREF/GAPDH counter-screens; run 2, dose range 1, at 100 µM (top of the series)

| SMILES | inhibition [%] |
| --- | --- |
| CC(/C=C/c1ccccc1)=N/NC(=O)c1cc([N+](=O)[O-])cc([N+](=O)[O-])c1 | 12.6 |
| O=C(CNC(=O)C(c1ccccc1)c1ccccc1)N/N=C/c1ccc(O)cc1O | 22.3 |
| CCC(=O)NC(c1ccc(C)cc1)c1ccc2cccnc2c1O (stereo not drawn) | 53.6 |
| COc1cc(OC)c2cc(C(=O)N/N=C/c3ccccc3O)[nH]c2c1 | 73.3 |
| CS(=O)(=O)Nc1cccc(NC(=O)C2Cc3c(-c4cccc(F)c4)ccnc3O2)c1 (stereo not drawn) | 73.6 |
| COc1ccc(-n2cc(-c3ccccc3)c3c(N4CCOCC4)ncnc32)cc1 | 91.3 |
| CC(=O)c1ccc(-c2cnc3c(NC=O)cc(-c4ccccc4Oc4ccccc4)cn23)cc1 | 40 |
| O=C(N/N=C/c1c(O)ccc2ccccc12)c1ccc(CO)nc1 | 3.42 |
| Oc1[nH]c2ccc(Br)cc2c1N=NC(=S)N1CCOCC1 | 63.5 |
| Cc1cc(NC(c2ccc(Cl)cc2)c2ccc3cccnc3c2O)no1 (stereo not drawn) | 55.8 |
| CC(=O)NC(c1ccc(Cl)cc1Cl)c1ccc2cccnc2c1O (stereo not drawn) | 61.7 |
| O=[N+]([O-])c1nn(-c2ccc3c(c2)OCCO3)n(O)c1=Nc1ccc(Cl)cc1 | 80.8 |
| C/C(=N\NC(=O)c1cc(C2CC2)nc2ccccc12)c1ccc(O)cc1O | -6.29 |
| O=C(CCl)N1c2ccccc2Sc2ccc3ccccc3c21 | 100 |
| CCOC(=O)c1c(SCCN2CCCCC2)n(-c2ccccc2)c(=S)n(-c2ccccc2)c1=O | 98 |
| CN(C)c1ccc(C=c2c3ccccc3n3c2cc(-c2ccccc2)[n+]3C)cc1 | 100 |
| COc1ccc(NC(=O)c2cc(-c3ccccn3)nc3ccccc23)cc1S(=O)(=O)N(C)C | 60.4 |

| SMILES | inhibition [%] |
| --- | --- |
| N=c1n(CC(=O)c2ccc([N+](=O)[O-])cc2)c2ccccc2n1Cc1ccc(Cl)cc1 | 90.8 |
| CCCC(=O)NC(c1ccc(C)cc1)c1ccc2cccnc2c1O (stereo not drawn) | 57.9 |
| O=C(N/N=C/c1sc(N2CCOCC2)nc1-c1ccccc1)c1cccc(S(=O)(=O)N2CCCC2)c1 | 42.2 |
| CC1=CC2C(C(O)CC3(C)C2CC(C)C32OCOC23COCO3)C2(C)C/C(=C\O)C(=O)C=C12 (stereo not drawn) | 100 |
| COc1ccccc1Nc1nc(-c2sc(NC(=O)c3ccco3)nc2C)cs1 | 19.4 |
| CCc1ccn2cc(-c3ccc4c(c3)OCO4)nc2c1 | 97.5 |
| CN(C)c1c([N+](=O)[O-])cc(N2C(=O)C=CC2=O)cc1[N+](=O)[O-] | 98.5 |
| O=c1cnnc(N/N=C/c2ccccn2)[nH]1 | 9.22 |
| O=c1c2ccccc2sc2nc(CCl)nn12 | 99.3 |
| CC(C)CC1C(=O)N(Cc2cn(Cc3ccco3)nn2)CCS(=O)(=O)N1Cc1ccc(-c2ccc(F)cc2)cc1 (stereo not drawn) | 54.7 |
| Cc1nc(C)c(C(=O)N/N=C/c2cc(Br)ccc2O)s1 | 6.13 |
| O=C(CNc1ccccc1)N/N=C/c1c(O)ccc2ccccc12 | 63.7 |
| COc1ccc(/C=C2\SC(=S)N(CCCC(=O)NNC(=O)c3ccccc3O)C2=O)cc1 | 72.3 |
| Cc1ccsc1/C=N/Nc1cccc(C(=O)O)c1 | 96.5 |
| CN1C/C(=C/c2ccccc2[N+](=O)[O-])C(=O)/C(=C\c2ccccc2[N+](=O)[O-])C1 | 53.9 |
| COc1ccc(N(C(=O)CCl)C(C(=O)NC2CCCCC2)c2cccnc2)cc1 (stereo not drawn) | 82.8 |

From PubChem BioAssay AID624167 (Sanford-Burnham Center for Chemical Genomics, 2012)
